CHT PAM: allosteric activators of human choline transporter CHT; B-score at 10 µM; AID 488977; CHT-expressing cells, membrane potential dye, choline EC20; stronger effect = higher value; LV-AA mutant CHT in HEK293 cells; Q9GZV3; 310,000 compounds, 0.49% hits;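 active = initial fluorescence not abnormally high and integrated response B-score, plate-corrected, over 3 SD above library mean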
AI-2 QS modul: Vibrio harveyi AI-2 quorum sensing modulation | Vibrio harveyi JMH597 AI-2 luminescence/OD600 ratio, 9 h; stronger effect = lower value; strain lacks LuxN and CqsS sensors; 0 = neutral-control median | activity change, % at 7.5 µM | 300,000 compounds, 0.4% hits | AID 2094; in the data active = activity change below about -75%, passing the limit was not always enough; inconclusive = no clear call, values can overlap the other calls;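 also: luminescence divided by OD600 gain over 9 h not by final OD600 alone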
CHT inh: inhibitors of human choline transporter CHT; Q9GZV3; AID 488975; B-score at 10 µM; 310,000 compounds, 0.86% hits; CHT-expressing cells, membrane potential dye, choline response; stronger effect = lower value;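 active = B-score over 3 SD under the library average, and starting fluorescence ratio not unusually high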;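 also: choline stimulus applied at its EC90 after an EC20 pre-addition; B-score computed on integrated fluorescence ratio after choline addition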
ALR H2O2 inh: inhibitors of human sulfhydryl oxidase ALR. 290,000 compounds, 3.8% hits. AID 485317. inhibition, % (test concentration not listed). P55789. purified ALR, DTT oxidation, H2O2 HRP-luminol luminescence;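 active = mean replicate inhibition above about 79%, with every replicate also reaching it, limit read from the data; inconclusive = only one of the two criteria met; inactive = mean below limit and not every replicate reaching it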
PREPL inh: inhibits the human prolyl oligopeptidase-like enzyme; Q4J6C6; recombinant PREPL, fluorescence polarization activity-based probe; inhibition, % at 5.96 µM; 320,000 compounds, 0.68% hits; AID 2751; in the data active = inhibition above about 43%;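 also: 0% = enzyme with DMSO and 100% = wells lacking enzyme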
Target sequence (Q4J6C6 whole entry, looked up): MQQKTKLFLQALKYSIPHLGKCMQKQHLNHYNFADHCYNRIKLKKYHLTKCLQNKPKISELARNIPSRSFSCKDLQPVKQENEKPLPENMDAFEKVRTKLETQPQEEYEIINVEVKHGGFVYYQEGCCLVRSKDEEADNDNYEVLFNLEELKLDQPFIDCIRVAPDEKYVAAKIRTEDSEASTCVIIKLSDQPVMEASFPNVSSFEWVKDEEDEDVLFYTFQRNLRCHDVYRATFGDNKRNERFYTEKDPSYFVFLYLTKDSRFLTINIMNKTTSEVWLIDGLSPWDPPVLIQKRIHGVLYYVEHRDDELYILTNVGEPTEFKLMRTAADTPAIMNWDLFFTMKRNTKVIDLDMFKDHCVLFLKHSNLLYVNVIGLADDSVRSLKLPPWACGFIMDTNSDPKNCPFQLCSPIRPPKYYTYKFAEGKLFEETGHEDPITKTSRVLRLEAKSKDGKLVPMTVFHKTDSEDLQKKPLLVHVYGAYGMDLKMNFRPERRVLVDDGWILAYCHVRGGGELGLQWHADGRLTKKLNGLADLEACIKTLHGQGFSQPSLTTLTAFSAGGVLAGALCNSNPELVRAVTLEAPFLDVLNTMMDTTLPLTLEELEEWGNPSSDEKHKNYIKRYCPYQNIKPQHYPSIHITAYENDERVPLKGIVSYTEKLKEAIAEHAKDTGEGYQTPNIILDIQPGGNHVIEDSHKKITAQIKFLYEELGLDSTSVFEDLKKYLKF
CHT inh conf: confirmation of human choline transporter CHT inhibitors | 2,400 compounds, 70% hits | CHT-expressing cells, choline membrane potential dye; LV-to-AA substituted CHT, HEK293 cells | CHT activity remaining % of control (stronger effect = lower value), % at 10 µM | AID 493221 | shares compounds with CHT inh;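 active = choline transporter activity left, mean of duplicates at 10 µM, below buffer-only control mean minus 3 SD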;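 also: depolarization triggered by choline at its EC90 following an EC20 pre-addition; 0% = hemicholinium-3 full block and 100% = buffer-only control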
HEK293 CHT ctr: CHT inhibitor counter-screen hit in parental HEK293 cells; membrane potential ratio readout (active if shifted either direction beyond buffer ±3SD; no single direction) at 10 µM; 2,400 compounds, 4% hits; AID 493222; shares compounds with CHT inh; membrane potential dye, choline response; active = decrease or increase beyond buffer ±3SD;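 also: parental cells lack the transporter so any hit is non-specific; ratio is peak minus trough fluorescence over baseline after EC90 choline challenge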
The depositor's hits bear a star; i = inactive; ? = inconclusive; . = no result shown. Sampled rows, rich in hits. Any-hit rate of the full collection: about 5%.

SMILES | CHT PAM | AI-2 QS modul | CHT inh | ALR H2O2 inh | PREPL inh | CHT inh conf | HEK293 CHT ctr
CC(=O)NC(Cc1ccccc1)C(=O)OCC(=O)c1ccc(F)cc1 (stereo unspecified) | i | 12 | i | -8 | 8 | . | .
Cc1c(C)n(Cc2ccccc2)c2ccc(C(=O)OCCN(C)C)cc12 | i | -10 | i | -6 | 20 | . | .
O=C(OCC(=O)N1CCN(c2ccccc2)CC1)c1ccc(Cl)cc1[N+](=O)[O-] | i | -67 | i | -9 | 28 | . | .
Cc1c(C(=O)Nc2ccc(S(=O)(=O)NCC3CCCO3)cc2)cccc1[N+](=O)[O-] (stereo unspecified) | i | 23 | -5.2* | -4 | 9 | 41%* | i
CCCc1cc(NCCN(C)C)n2c(nc3ccccc32)c1C#N | i | 31 | -6.1* | -39 | 22 | 51%* | i
CCn1c(COc2ccc(=O)n(-c3ccccc3)n2)nnc1SCc1ccc(OC)cc1 | i | 205 | -5.3* | -16 | 11 | i | i
CC(C)(C)SCCNC(=O)Nc1ccccc1 | i | 26 | i | 4 | -3 | . | .
Cc1ccc(S(=O)(=O)N2CCN(C(=O)CN3CCOCC3)C2C(C)C)cc1 (stereo unspecified) | i | 15 | i | 0 | 17 | . | .
O=C(Nc1ccccc1)c1cccc(S(=O)(=O)NC2CCCC2)c1 | i | 14 | -5.2* | -12 | 0 | 36%* | i
O=C(Cn1cnc2c(OCc3ccccc3)ncnc21)NCCCc1ccccc1 | . | . | . | . | -4 | . | .
CNc1nc(-c2ccc3c(c2)CCN3C(=O)c2cccc(F)c2)cs1 | i | 10 | -5.2* | 1 | 13 | i | i
O=C(O)CN1C(=O)CC(c2ccccc2)CC1=O | i | 17 | i | -5 | 11 | . | .
CCc1ccc(NCc2nc(-c3ccccc3)no2)cc1 | i | -96* | -5.7* | 18 | 19 | 58%* | i
CCCCSc1nc(C)cc(C)c1S(=O)(=O)c1ccccc1C | i | 21 | -7.6* | -33 | 2 | i | i
CCCCNS(=O)(=O)c1ccc2nc(SCC(=O)c3ccccc3OC)[nH]c2c1 | i | 19 | -9.7* | 35 | -4 | 50%* | i
COc1cc(OC)cc(-c2nnc(SCC(=O)N(Cc3ccccc3)C(C)(C)C)o2)c1 | i | 3 | i | 0 | 0 | . | .
CCN(CC)CCCNC(=O)c1ccccc1NC(=O)C1=CSCCO1 | i | 25 | -12* | 3 | 1 | 21%* | i
N#CC(C#N)=C(Nc1ccc(F)cc1)SCc1cccc(F)c1 | i | 10 | -5.8* | -1 | 11 | 65%* | i
Cc1ccc(-n2cc(CN3CCN(Cc4nccn4C)CC3)c(-c3cccc(C)c3)n2)cc1 | i | 8 | -5.6* | -34 | -16 | 27%* | i
Cc1csc(C(C)NC(=O)c2ccc(OC3CCN(CCc4ccccc4)CC3)cc2)n1 (stereo unspecified) | i | 12 | -6.4* | -3 | 9 | 30%* | 2.6*
O=C(Nc1ccccn1)c1ccc(S(=O)(=O)N2CCCCCC2)cc1 | i | 63 | i | 3 | -7 | . | .
N#CCN1CCN(CCC(=O)Nc2ccc(OCc3ccccc3)cc2)CC1 | i | 16 | i | -4 | 22 | i | i
CCOC(=O)C1CCCN(C(=O)c2csc(-c3ccc4c(c3)CCO4)n2)C1 (stereo unspecified) | i | -8 | -7.2* | 1 | -6 | 57%* | i
CCCCNS(=O)(=O)c1ccc(NC(=O)c2c(-c3ccccc3Cl)noc2C)cc1 | i | 21 | -5* | -12 | 1 | 54%* | i
COCCNC(=O)c1cc(-c2ccccc2OC)on1 | i | 32 | -7.4* | . | 1 | i | i
SMILES | CHT PAM | AI-2 QS modul | CHT inh | ALR H2O2 inh | PREPL inh | CHT inh conf | HEK293 CHT ctr
COc1ccc(-c2ncccc2OC(=O)C23CC4CC(CC(C4)C2)C3)cc1 | i | 34 | i | 40 | 0 | . | .
Cc1ccc(Cl)cc1N1CCN(C(=O)Cc2c(C(=O)O)[nH]c3ccc(Cl)cc23)CC1 | i | 18 | -7.6* | 62 | 4 | 55%* | i
CCC(=O)c1ccc(OCC(O)CN2CCN(c3ccc(F)cc3)CC2)cc1 (stereo unspecified) | i | 8 | i | 1 | 5 | . | .
COc1ccc(C(=O)Nc2cccc(C(C)=O)c2)cc1S(=O)(=O)N1CCOCC1 | i | 11 | i | -4 | 9 | . | .
Cc1ccc(CCNC(=O)C2CCC(=O)N2Cc2ccc(F)cc2)cc1 (stereo unspecified) | i | 8 | i | -5 | -2 | . | .
COc1cc(C(=O)NC2CC(C)(C)CC(C)(C)C2)ccc1OC1CCN(C(C)=O)CC1 | i | 5 | -6.9* | -1 | . | 4.8%* | i
CC(NC(=O)/C(C#N)=C/c1ccc([N+](=O)[O-])o1)c1ccccc1 (stereo unspecified) | i | ? | -5.3* | . | 0 | 62%* | i
COc1ccc(N2CC(C(=O)NCc3n[nH]c(=O)c4ccccc34)CC2=O)cc1 (stereo unspecified) | . | 57 | . | . | . | . | .
COc1ccccc1NS(=O)(=O)c1ccc(O)c(C(=O)OCC(=O)c2ccc(Cl)cc2Cl)c1 | i | 12 | -5.3* | -4 | 3 | 62%* | i
O=C(NCCc1ccccc1)c1cc([N+](=O)[O-])ccc1N1CCOCC1 | . | . | . | 3 | 8 | . | .
COC(=O)CN1C(=O)S/C(=C/c2ccc(N3CCCCC3)o2)C1=O | i | 3 | -5.1* | 69 | -13 | i | i
CCCOc1ccc(-c2nc(N3CCN(C)CC3)c3ccccc3n2)cc1 | i | -14 | i | -20 | 9 | . | .
COc1ccccc1CNC(=O)Cn1cccc1C(=O)c1ccccc1 | i | 16 | i | 1 | 16 | . | .
Cc1ccc2c(c1)C1CN(C)CCC1N2C(=O)c1ccccc1NS(=O)(=O)c1cccc(C(F)(F)F)c1 (stereo unspecified) | i | 35 | -6.9* | -5 | 14 | 37%* | i
O=C1CCC(NC(=O)c2ccccc2)C(=O)N1 (stereo unspecified) | i | 1 | i | 0 | . | . | .

Assay outcomes: PubChem BioAssay, several laboratories
